# Data published in PubChem BioAssay (NCATS).
# Unmarked numbers belong to inactive results. Inconclusive results are not listed. Calls of active or inactive are those of the source. Unless noted, calls follow the shape of the dose curve; as a rule, active = well fitted curve in either direction with a large enough effect (not every such curve was filed as active); inconclusive = small, poorly fitted or top-dose-only effect, or another doubt; inactive = flat fitted curve, though single readings scatter.
# Tests used:
# [1] = target: Lysosomal acid glucosylceramidase (Homo sapiens) (UniProt P04062); test: Glucocerebrosidase-p2 (AID 348; in the data active = potency below about 10 µM; also: potency is read from the fitted curve at half-maximal effect); details: purified GBA, blue fluorogenic substrate, 40 min
# Sequence of Lysosomal acid glucosylceramidase (Homo sapiens) (P04062 whole entry, looked up): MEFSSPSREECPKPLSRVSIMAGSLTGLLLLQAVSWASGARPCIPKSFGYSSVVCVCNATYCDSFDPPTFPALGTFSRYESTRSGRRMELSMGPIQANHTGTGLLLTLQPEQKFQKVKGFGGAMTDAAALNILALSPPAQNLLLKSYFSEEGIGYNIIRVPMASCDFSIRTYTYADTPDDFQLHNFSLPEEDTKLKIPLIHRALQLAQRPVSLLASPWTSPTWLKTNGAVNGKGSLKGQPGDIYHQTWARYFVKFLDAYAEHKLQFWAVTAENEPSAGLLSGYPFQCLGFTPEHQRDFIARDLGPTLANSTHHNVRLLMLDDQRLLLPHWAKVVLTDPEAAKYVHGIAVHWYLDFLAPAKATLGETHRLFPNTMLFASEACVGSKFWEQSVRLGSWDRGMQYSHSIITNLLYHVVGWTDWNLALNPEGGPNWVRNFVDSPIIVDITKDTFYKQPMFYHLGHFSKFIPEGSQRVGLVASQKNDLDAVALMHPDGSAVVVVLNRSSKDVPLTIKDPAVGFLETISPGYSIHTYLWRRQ
# Procedure, shortened: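 Normal human glucocerebrosidase (0.2 nM) with blue fluorogenic substrate (80 uM final) in citrate/phosphate pH 5.9 with 10mM sodium taurocholate, 0.01% tween-20; 40 min RT, NaOH/glycine stop; fluorescence Ex 365/Em 440; AC50 from a titration from 0.6 nM upwards.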
# [2] = AP1 Signaling Pathway (AID 357); details: ME-180 AP-1-bla reporter, EGF-induced, beta-lactamase ratio, 5 h; at 7.69 µM (top of the series) unless noted;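 also: ME-180 reporter cells stimulated with EGF at its EC50 level; % is scaled to controls: 0 for no effect and ±100 for the full control effect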
# Procedure, shortened: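 Beta-lactamase reporter under AP-1 response element, ME-180 background. Stimulus: EC50 EGF. Compound exposure 5 h, 37 °C. Detection: CCF4, 2.5 h RT, 460/530 nm. Values: AC50 from titration.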
# [3] = target: Cytochrome P450 1A2 (Homo sapiens) (UniProt P05177); test: p450-cyp1a2 (AID 410; calls by dose curve; also: potency is read from the fitted curve at half-maximal effect;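 as to activity change, negative = inhibition: -100% = full effect of reference inhibitor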); details: recombinant CYP1A2, luciferin-ME demethylation, luminescence; series mostly up to 11.4 µM
# Sequence of Cytochrome P450 1A2 (Homo sapiens) (P05177 whole entry, looked up): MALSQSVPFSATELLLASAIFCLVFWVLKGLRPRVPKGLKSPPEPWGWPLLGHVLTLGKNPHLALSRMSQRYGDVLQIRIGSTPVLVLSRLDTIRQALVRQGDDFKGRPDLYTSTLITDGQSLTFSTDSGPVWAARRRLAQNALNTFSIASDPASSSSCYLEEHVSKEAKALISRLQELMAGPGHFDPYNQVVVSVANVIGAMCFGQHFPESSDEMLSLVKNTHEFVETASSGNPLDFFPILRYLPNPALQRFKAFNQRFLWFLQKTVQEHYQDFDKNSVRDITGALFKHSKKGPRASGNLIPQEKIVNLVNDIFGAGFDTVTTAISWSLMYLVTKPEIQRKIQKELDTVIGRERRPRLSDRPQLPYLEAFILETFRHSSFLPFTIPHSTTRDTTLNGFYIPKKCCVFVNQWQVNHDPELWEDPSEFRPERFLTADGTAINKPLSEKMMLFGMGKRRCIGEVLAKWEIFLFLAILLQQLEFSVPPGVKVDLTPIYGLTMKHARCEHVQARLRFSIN
# Procedure, shortened: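 O-Demethylation of luciferin 6' methyl ether by human CYP1A2 is monitored as luciferase luminescence. Substrate sits at Km (100uM); enzyme is 20nM. Values are scaled to 57 uM furafylline as maximal inhibition.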
# [4] = NFAT Signaling Pathway (AID 444); details: Jurkat NFAT-bla M1, carbachol, beta-lactamase ratio, 5 h; at 7.69 µM (top of the series) unless noted;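 also: carbachol stimulus at about its EC50 of 1 µM final; % is scaled to controls: 0 for no effect and ±100 for the full control effect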
# Procedure, shortened: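 Read-out: CCF4 FRET ratio (460 nm/530 nm) after 1 h RT dye loading, used for %activity and AC50 from titration series. Cells: Jurkat NFAT-β-lactamase/M1 line, treated with compound plus 1 uM carbachol for 5 h, 37 °C.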
# [5] = Stat Signaling Pathway (AID 446); details: ME-180 (cervical carcinoma) SIE beta-lactamase reporter, IL-6 stimulated, 5 h; at 7.69 µM (top of the series) unless noted;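 also: ME-180 cervical cancer cells given 40 pM IL-6 alongside compound; SIE-controlled beta-lactamase reporter measured as 460/530 nm FRET emission ratio; % is scaled to controls: 0 for no effect and ±100 for the full control effect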
# Procedure, shortened: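 Overnight-plated ME-180 cells bearing a STAT Inducible Element beta-lactamase reporter; 5 h co-exposure to compound and 40 pM IL-6; values normalized to 300 pM IL-6 and 125 nM JAK inhibitor controls.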
# [6] = target: Glucocorticoid receptor (Homo sapiens) (UniProt P04150); test: GR-GFP Redistribution (AID 450;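 active = compounds whose dose series gives a full or clear partial fitted curve of increased nuclear translocation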; also: potency is read from the fitted curve at half-maximal effect); details: U2OS GR-GFP nuclear translocation, laser cytometry, 2 h
# Sequence of Glucocorticoid receptor (Homo sapiens) (P04150 whole entry, looked up, the tested form may be a part): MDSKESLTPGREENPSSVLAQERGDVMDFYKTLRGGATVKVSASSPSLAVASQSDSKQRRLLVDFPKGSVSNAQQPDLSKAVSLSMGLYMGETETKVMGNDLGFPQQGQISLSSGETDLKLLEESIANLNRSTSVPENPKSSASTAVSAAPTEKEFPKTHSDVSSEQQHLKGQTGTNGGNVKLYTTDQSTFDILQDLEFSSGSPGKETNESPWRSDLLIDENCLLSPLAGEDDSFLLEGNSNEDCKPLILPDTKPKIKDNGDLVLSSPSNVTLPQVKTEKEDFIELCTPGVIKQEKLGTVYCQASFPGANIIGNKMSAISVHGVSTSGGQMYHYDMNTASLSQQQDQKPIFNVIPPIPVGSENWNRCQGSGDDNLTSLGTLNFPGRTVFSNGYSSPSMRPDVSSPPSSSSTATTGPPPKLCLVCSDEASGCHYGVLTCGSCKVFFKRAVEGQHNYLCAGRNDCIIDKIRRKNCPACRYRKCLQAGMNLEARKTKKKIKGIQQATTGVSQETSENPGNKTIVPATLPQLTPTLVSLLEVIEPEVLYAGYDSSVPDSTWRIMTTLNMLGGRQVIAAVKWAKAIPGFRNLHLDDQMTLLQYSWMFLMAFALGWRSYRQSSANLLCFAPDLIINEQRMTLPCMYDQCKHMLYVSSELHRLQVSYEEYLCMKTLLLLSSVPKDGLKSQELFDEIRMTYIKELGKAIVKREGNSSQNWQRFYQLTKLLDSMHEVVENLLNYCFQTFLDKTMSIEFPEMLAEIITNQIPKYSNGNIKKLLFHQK
# [7] = target: Mitogen-activated protein kinase 10 (Mus musculus) (UniProt Q61831); test: JNK3 AlphaScreen Assay (AID 530); details: JNK3 lysate, c-Jun phosphorylation; series mostly up to 57.1 µM;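 also: kinase came from lysate of stimulated human HepG2 cells; signal reports phosphorylation of biotinylated GST-cJun 1-79 at Ser73 with 10 µM ATP; % is scaled to controls: 0 for no effect and ±100 for the full control effect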
# Procedure, shortened: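 qHTS titrations with 15 min compound pre-incubation before adding ATP (10 uM final). Read-out: AlphaScreen of Ser73-phosphorylated biotin-GST-cJun using HepG2 lysate JNK3 activated by IL-1β and TNFα.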
# [8] = target: 3',5'-cyclic-AMP phosphodiesterase 4B (Homo sapiens) (UniProt Q07343); test: qHTS Assay for Inhibitors of PDE-IV (AID 607; active = well fitted activation curve with a large enough effect in the main read-out, with a control signal flat, not every such curve was filed as active; also: % of control where 0% means no effect); details: HEK293 ACTOne CNG channel cells, membrane potential fluorescence; series mostly up to 22.9 µM
# Sequence of 3',5'-cyclic-AMP phosphodiesterase 4B (Homo sapiens) (Q07343 whole entry, looked up): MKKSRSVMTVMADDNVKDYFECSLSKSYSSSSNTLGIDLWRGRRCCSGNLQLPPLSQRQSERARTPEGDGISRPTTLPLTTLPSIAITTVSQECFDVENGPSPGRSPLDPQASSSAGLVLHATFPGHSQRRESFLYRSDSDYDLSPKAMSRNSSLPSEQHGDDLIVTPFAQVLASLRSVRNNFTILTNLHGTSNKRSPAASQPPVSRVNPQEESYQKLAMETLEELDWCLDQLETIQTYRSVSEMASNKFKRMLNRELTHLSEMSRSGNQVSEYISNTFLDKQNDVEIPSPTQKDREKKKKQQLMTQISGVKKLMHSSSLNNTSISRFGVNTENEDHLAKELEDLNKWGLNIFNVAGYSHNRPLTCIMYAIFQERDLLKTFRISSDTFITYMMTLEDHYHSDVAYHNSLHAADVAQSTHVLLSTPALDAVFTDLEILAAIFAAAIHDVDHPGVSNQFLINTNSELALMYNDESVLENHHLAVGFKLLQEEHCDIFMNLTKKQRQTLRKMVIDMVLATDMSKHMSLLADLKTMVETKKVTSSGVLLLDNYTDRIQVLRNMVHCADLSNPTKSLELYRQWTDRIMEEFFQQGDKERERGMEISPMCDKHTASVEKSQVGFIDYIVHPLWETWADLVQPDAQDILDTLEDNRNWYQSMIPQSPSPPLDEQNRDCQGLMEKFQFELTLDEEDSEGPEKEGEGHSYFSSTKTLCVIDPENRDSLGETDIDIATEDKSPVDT
# Procedure, shortened: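 Live HEK293 cells with a modified cyclic nucleotide-gated (CNG) channel report intracellular cAMP via membrane-potential dye fluorescence (ex 535/em 590 nm). Endogenous PDE-IV was targeted. Compounds were tested at up to 22.9 uM final; RO 20-1724 100 uM served as control.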
# [9] = target: Glucocorticoid receptor (Homo sapiens) (UniProt P04150); test: GR-EFC Redistribution (AID 451; calls by dose curve; also: potency is read from the fitted curve at half-maximal effect); details: CHO-K1 GR-EFC translocation, beta-gal luminescence, 2 h
# Procedure, shortened: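 Translocation of GR-ED fusion to nuclear EA restores b-gal, read by luminescence after 1 h room-temperature detection. Engineered CHO-K1 biosensor cells, 1,000/well, exposed 2 h at 37 C to titrations up to 46 uM final.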
# [10] = target: Cytochrome P450 2C19 (Homo sapiens) (UniProt P33261); test: qHTS Assay for Inhibitors and Substrates of Cytochrome P450 2C19 (AID 899; active = well fitted curve in the direction sought with a large enough effect; an effect the other way counts as inactive or inconclusive; also: nearly all actives have a fitted effect of over 60% in size; also: potency is read from the fitted curve at half-maximal effect); details: recombinant CYP2C19, luciferin-H EGE luminescence; series mostly up to 11.4 µM
# Sequence of Cytochrome P450 2C19 (Homo sapiens) (P33261 whole entry, looked up): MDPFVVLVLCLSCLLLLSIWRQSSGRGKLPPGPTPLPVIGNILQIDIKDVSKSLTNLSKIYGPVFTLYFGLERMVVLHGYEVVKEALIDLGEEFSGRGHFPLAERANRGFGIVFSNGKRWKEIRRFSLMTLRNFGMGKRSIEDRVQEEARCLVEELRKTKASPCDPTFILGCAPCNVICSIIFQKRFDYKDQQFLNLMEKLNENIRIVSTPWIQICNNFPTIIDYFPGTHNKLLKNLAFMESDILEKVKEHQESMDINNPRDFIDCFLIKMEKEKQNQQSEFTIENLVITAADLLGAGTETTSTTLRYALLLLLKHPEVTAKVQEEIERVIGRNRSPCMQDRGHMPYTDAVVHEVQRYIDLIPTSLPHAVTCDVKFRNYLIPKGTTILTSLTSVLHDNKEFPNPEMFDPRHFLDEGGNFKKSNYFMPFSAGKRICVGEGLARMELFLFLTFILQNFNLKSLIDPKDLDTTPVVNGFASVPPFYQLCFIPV
# Procedure, shortened: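 Reactions contain 5nM enzyme, 10uM Luciferin-H EGE (KM) and 50mM KPO4; compound preincubates 10 min at 37C, NADPH regeneration starts turnover for 60 min. Luminescence after detection reagent gives activity.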
# [11] = target: Cytochrome P450 2C9 (Homo sapiens) (UniProt P11712); test: qHTS Assay for Inhibitors and Substrates of Cytochrome P450 2C9 (AID 883; active = well fitted curve in the direction sought with a large enough effect; an effect the other way counts as inactive or inconclusive; also: potency is read from the fitted curve at half-maximal effect; nearly all actives have a fitted effect of over 60% in size); details: recombinant CYP2C9, luciferin-H luminescence, 60 min; series mostly up to 57.1 µM
# Sequence of Cytochrome P450 2C9 (Homo sapiens) (P11712 whole entry, looked up): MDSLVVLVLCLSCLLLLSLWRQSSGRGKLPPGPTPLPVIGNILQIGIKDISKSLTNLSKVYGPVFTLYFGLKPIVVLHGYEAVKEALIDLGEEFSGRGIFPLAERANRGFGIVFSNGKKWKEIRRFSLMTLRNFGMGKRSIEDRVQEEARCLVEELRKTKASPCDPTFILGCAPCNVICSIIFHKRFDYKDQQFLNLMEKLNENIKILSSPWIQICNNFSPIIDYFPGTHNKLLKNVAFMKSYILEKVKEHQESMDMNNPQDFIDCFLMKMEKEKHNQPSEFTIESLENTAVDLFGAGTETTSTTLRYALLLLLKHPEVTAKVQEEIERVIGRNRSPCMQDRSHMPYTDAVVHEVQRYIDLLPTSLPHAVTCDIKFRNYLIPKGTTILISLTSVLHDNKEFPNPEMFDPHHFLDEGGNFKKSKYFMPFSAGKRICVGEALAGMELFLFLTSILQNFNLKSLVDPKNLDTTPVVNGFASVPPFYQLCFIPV
# Procedure, shortened: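 Turnover of Luciferin-H (100uM, KM) by 10nM human CYP2C9 was measured over 60 min at 37C with NADPH regeneration; inhibitors and some substrates reduce luminescence. Data normalized to sulphaphenazole 57uM.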
# [12] = target: Cytochrome P450 3A4 (Homo sapiens) (UniProt P08684); test: qHTS Assay for Activators of Cytochrome P450 3A4 (AID 885; active = well fitted curve in the direction sought with a large enough effect; an effect the other way counts as inactive or inconclusive; also: nearly all actives have a fitted effect of over 65% in size; also: potency is read from the fitted curve at half-maximal effect); details: recombinant CYP3A4, Luciferin-PPXE luminescence, 60 min; series mostly up to 57.1 µM
# Sequence of Cytochrome P450 3A4 (Homo sapiens) (P08684 whole entry, looked up): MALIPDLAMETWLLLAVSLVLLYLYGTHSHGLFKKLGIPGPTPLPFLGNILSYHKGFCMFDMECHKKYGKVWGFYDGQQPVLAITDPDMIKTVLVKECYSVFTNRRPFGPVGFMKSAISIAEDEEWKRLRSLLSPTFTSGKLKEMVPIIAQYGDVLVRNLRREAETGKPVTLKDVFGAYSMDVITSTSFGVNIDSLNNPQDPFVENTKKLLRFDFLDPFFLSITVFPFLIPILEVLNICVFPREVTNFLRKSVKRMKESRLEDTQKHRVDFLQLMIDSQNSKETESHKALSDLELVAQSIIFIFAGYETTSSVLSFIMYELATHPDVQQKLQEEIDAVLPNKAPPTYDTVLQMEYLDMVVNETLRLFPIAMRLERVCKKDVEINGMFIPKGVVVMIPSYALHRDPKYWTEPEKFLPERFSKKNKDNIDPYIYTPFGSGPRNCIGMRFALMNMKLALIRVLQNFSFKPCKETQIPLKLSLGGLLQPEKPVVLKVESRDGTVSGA
# Procedure, shortened: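 Using 20nM recombinant human CYP3A4 in potassium phosphate (200mM), substrate Luciferin-PPXE at 25uM, luminescent luciferin detection followed a 60-min RT NADPH reaction; data scaled to 57 uM ketoconazole.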
# [13] = target: Cytochrome P450 2D6 (Homo sapiens) (UniProt P10635); test: qHTS Assay for Inhibitors and Substrates of Cytochrome P450 2D6 (AID 891; active = well fitted curve in the direction sought with a large enough effect; an effect the other way counts as inactive or inconclusive; also: nearly all actives have a fitted effect of over 60% in size; also: potency is read from the fitted curve at half-maximal effect); details: recombinant CYP2D6, luciferin-ME EGE luminescence; series mostly up to 11.4 µM
# Sequence of Cytochrome P450 2D6 (Homo sapiens) (P10635 whole entry, looked up): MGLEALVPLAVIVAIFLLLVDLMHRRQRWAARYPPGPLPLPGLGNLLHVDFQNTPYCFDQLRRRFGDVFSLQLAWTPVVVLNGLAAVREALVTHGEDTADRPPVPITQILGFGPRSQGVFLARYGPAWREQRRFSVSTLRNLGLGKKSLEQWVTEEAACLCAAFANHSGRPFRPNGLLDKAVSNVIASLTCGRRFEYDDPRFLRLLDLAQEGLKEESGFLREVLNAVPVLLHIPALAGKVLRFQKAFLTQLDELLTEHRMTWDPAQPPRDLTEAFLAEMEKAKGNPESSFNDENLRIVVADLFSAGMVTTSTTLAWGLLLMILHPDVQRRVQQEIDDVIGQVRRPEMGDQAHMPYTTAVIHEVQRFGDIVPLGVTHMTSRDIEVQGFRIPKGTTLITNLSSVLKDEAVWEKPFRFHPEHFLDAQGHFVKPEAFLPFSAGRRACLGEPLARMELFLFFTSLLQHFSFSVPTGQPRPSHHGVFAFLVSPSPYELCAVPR
# Procedure, shortened: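 Luminescent read-out of luciferin formed by 5 nM human CYP2D6 demethylating 30 uM Luciferin-ME EGE (Km level) over 60 min at room temperature after NADPH regeneration addition. Data normalized to full inhibition by 1.43 uM quinidine.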
# [14] = target: Cytochrome P450 3A4 (Homo sapiens) (UniProt P08684); test: qHTS Assay for Inhibitors and Substrates of Cytochrome P450 3A4 (AID 884; active = well fitted curve in the direction sought with a large enough effect; an effect the other way counts as inactive or inconclusive; also: % is scaled to controls: 0 for no effect and ±100 for the full control effect; nearly all actives have a fitted effect of over 50% in size); details: recombinant CYP3A4, Luciferin-PPXE luminescence; series mostly up to 57.1 µM
# Procedure, shortened: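 Luminescent readout of luciferin produced by CYP3A4 (20 nM) dealkylation of Luciferin-PPXE, 25 uM (its KM). NADPH-driven reaction ran 60 min at RT after 10 min compound preincubation; data scaled to 57 uM ketoconazole as 100% inhibition.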
SMILES,Potency [1] [µM],"activity change, negative = inhibition [2] [%]","activity change, negative = inhibition [3]","activity change, negative = inhibition [4] [%]","activity, negative = inhibition [5] [%]",Potency [6],"activity change, negative = inhibition [7]",outcome [8],Potency [3],Potency [9] [µM],Potency [10],Potency [11],"activity change, positive = activation [12]",Potency [13],"activity change, negative = inhibition [14]",Potency [12]
CC[C@@]1(O)C(=O)OCc2c1cc1n(c2=O)Cc2cc3c(NC(=O)CN)cccc3nc2-1,> 11.4,-9.07,-12.3% [at 2.29 µM],-29.2,-20.5,> 46 µM,-2.05% [at 11.4 µM],inactive,–,–,–,–,–,–,–,–
CN1C[C@H](C(=O)N[C@@]2(C)O[C@@]3(O)[C@H]4CCCN4C(=O)[C@@H](Cc4ccccc4)N3C2=O)C=C2c3cccc4[nH]cc(c34)C[C@@H]21,> 11.4,2.32,–,-0.805,0.776,> 46 µM,-2.44% [at 11.4 µM],inactive,3.16 µM (active),–,–,–,–,–,–,–
O=[As](O)(O)c1ccc2nc3cc([As](=O)(O)O)ccc3nc2c1,> 11.4,0.372,–,20.7,-4.42,> 46 µM,-2.18% [at 11.4 µM],–,inactive,> 9.22,inactive,–,–,–,–,–
C[C@H](Br)CN(C[C@H](C)Br)c1ccc2c(c1)Cc1ccccc1-2,> 11.4,-9.29,–,8.25,-7.03,> 46 µM,-8.45% [at 11.4 µM],inactive,3.16 µM (active),> 9.22,2.51 µM (active),3.16 µM (active),-34.7% [at 11.4 µM],inactive,–,–
c1ccc(CCN2CCCCCC2)nc1,> 11.4,-1.84,–,-10.4,3.27,> 46 µM,4.35% [at 11.4 µM],inactive,inactive,–,–,–,–,–,–,–
CC(=O)O[C@H]1CC[C@@]2(C)[C@@H](CC[C@H]3[C@H]2CC(=O)[C@]2(C)[C@@H]3C[C@@H](N3CC3)[C@H]2C(C)=O)C1,> 11.4,4.13,–,13.1,5.02,> 46 µM,-0.773% [at 11.4 µM],inactive,0.0398 µM (active),> 9.22,inactive,–,–,–,71.6% [at 11.4 µM],3.98 µM (active)
O=C(O)C[O][Sb][O]CC(=O)O,> 11.4,4.83,-7.8% [at 2.29 µM],6.08,7.88,> 46 µM,1.01% [at 11.4 µM],inactive,–,> 9.22,inactive,–,–,–,–,–
C[C@]12CC[C@@H]3[C@H](CCC4=CC(=O)CC[C@]43C)[C@]1(O)CC[C@@]2(O)C(=O)CO,> 11.4,-0.316,4.8% [at 2.29 µM],5.17,-1.84,0.822 µM (active),4.11% [at 11.4 µM],inactive,–,> 9.22,–,–,–,–,–,–
CCC1=C(C[C@H]2NCCc3cc(OC)c(OC)cc32)C[C@H]2c3ccccc3CCN2C1,> 11.4,9.05,–,-19.1,8.03,> 46 µM,5.5% [at 11.4 µM],–,inactive,> 9.22,–,–,-34.9% [at 11.4 µM],0.316 µM (active),–,–
NC(=O)c1ccc(C(=O)Nc2ccc([As](=O)(O)O)cc2)cc1,> 11.4,-1.92,-13.8% [at 2.29 µM],26.9,5.04,> 46 µM,1.99% [at 11.4 µM],inactive,–,–,–,–,–,–,–,–
CC(C)c1ccc(C(O)(C(=O)O)c2ccc(C(C)C)cc2)cc1,> 11.4,2.63,–,-9.63,4.5,> 46 µM,5.33% [at 11.4 µM],inactive,inactive,> 9.22,–,–,–,inactive,–,–
CCC1(CCSC(=N)N)C(=O)NC(=O)NC1=O,> 11.4,6.2,-10.9% [at 2.29 µM],1.26,-4.63,> 46 µM,3.03% [at 11.4 µM],inactive,–,> 9.22,–,–,–,–,–,–
N[C@H](Cc1c[nH]c2ccccc12)P(=O)(O)O,> 11.4,-3.26,–,-3.98,-3.09,> 46 µM,4.66% [at 11.4 µM],inactive,inactive,> 9.22,–,–,–,–,–,–
